Laboratory results as given in PubChem BioAssay AID1510 (The Scripps Research Institute Molecular Screening Center, 2009).
About 570 (0.26%) of roughly 220,000 compounds were called active. Cut-off read from the data, not from the text of the source: active = inhibition above about 29%; inactive = the rest. Shown is part of a subset that was picked to be rich in actives.

molecular target: Sphingosine 1-phosphate receptor 4 (Homo sapiens) (UniProt O95977); test: S1P4 receptor antagonists, primary screen, cell-based (AID 1510); settings: S1P4-expressing cells, antagonist mode, reporter read-out; at 4.98 µM; hits give high values;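 note: 0% = wells stimulated with agonist and 100% = vehicle wells without agonist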
Sequence (O95977 whole entry, looked up): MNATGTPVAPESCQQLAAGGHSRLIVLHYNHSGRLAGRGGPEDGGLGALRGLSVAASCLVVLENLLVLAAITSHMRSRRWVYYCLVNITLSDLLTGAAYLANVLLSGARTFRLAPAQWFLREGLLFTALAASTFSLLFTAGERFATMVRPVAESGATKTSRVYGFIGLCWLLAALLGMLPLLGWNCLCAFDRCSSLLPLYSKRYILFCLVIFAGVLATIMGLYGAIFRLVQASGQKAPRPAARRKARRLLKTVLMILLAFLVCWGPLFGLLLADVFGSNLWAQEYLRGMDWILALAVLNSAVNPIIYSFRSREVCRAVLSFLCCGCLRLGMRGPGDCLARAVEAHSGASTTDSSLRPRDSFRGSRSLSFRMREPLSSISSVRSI

inhibition, active:
Nc1nonc1-c1nc2ccccc2n1Cc1ccc(F)cc1 38.9%
C=CS(=O)c1sc(Cl)c(N2CCOCC2)c1[N+](=O)[O-] (stereo not given) 46.3%
CC1CC2=C(CC1/C=N/NC(N)=S)C(C)(C)CCC2 (stereo not given) 29.9%
Cc1cc(C)nc(S/C=C/C(=O)c2ccccc2)n1 54.5%
CNc1ccc(SC#N)cc1 30.8%

inhibition, inactive:
CC(C)N(C)C(=O)CCc1nnc(CCc2c[nH]c3ccccc23)o1 -1.14%
Oc1ccc(-c2nncn2-c2ccccc2)cc1 -11.3%
CCOc1ccc(C(C)=O)cc1COC(=O)c1cnc(Cl)c(Cl)c1 -30.6%
O=C(/C=C/c1ccc(Cl)c([N+](=O)[O-])c1)c1cccnc1 2.24%
COc1cc(C(=O)N2C(=O)c3cccc(N)c3C2=O)cc(OC)c1OC 6.71%
Cc1ccc(Oc2cc(NC(=O)CCCn3nc(C)c([N+](=O)[O-])c3C)cc([N+](=O)[O-])c2)cc1 -12.2%
O=C(CC1NCCNC1=O)Nc1cc(Cl)cc(Cl)c1 (stereo not given) -3.46%
O=S(=O)(NCCc1ccc(F)cc1)c1cccc2cccnc12 -18.1%
Cc1cc(SCC(=O)c2ccccc2)nc(SCC(=O)c2ccccc2)n1 -17.1%
Cc1onc(NC(=O)c2ccc([N+](=O)[O-])o2)c1Br 28.1%
O=C(NNC(=S)NC(=O)c1cn(-c2ccccc2)nc1-c1ccccc1)c1ccncc1 13.1%
Cc1cccc(NC(=S)NC(=O)c2ccc(Br)o2)c1 -1.45%
CCNC(=O)NNC(=O)C1CC(c2cccs2)=NO1 (stereo not given) -2.29%
CCC(C)(C)C1CCC(=NNC(=O)c2ccc(Br)o2)CC1 (stereo not given) -7.44%
CC(C)(C)C(=O)NCCCNc1ccc([N+](=O)[O-])cc1 4.36%
O=C(CO/N=C/c1ccccc1O)NNC(=O)c1ccccc1Cl -12.4%
Cc1nc2nc(SCC(=O)c3ccccc3)[nH]c2cc1Br 6.48%
O=C(Nc1nnc(SCc2ccccc2Cl)s1)c1cccc([N+](=O)[O-])c1 -13.5%
Cc1cc(=O)n2[nH]c(-c3sccc3-n3c(C)ccc3C)cc2n1 -27%
CC(C)c1ccc(Nc2ncccc2C#N)cc1 -16.8%
Cc1cc(C)n(-c2nnc(N3CCN(c4ccccc4)CC3)nn2)n1 9.76%
CCOC(=O)Cc1csc(NC(=O)CSc2ccc(Br)cc2)n1 -7.78%
COc1ccc(Cl)cc1CSc1ncn[nH]1 -3.23%
Cn1c(N)c(C(=O)COC(=O)c2cnc(Cl)c(Cl)c2)c(=O)n(C)c1=O -6.76%
CC(=O)Nc1ccc(S(=O)(=O)NC2(C(F)(F)F)C(=O)Nc3c2c(=O)[nH]c(=O)n3Cc2ccccc2)cc1 (stereo not given) -16.6%
Cc1cc(/C=N/NC(N)=O)c(C)n1C1CCCCC1 16.8%
CC(C)N(C(=O)c1ccc(-c2ccccc2F)cc1)C(C)C 26.9%
C=C(C)CNC(=S)Nc1ccc(S(=O)(=O)Nc2cnc3ccccc3n2)cc1 2.29%
COc1ccc2c(c1OC)C(=O)OC2Nc1nc(-c2ccccc2)cs1 (stereo not given) 22.8%
O=C(CC(=O)Nc1ccc(Cl)c(Cl)c1)N/N=C/c1ccc(O)cc1 -17.9%
CCc1nnc(NC(=O)CCN(c2ccc(C)cc2)S(=O)(=O)c2ccccc2)s1 -0.25%
CN(C)CCNC(CC(=O)Nc1ccc(Cl)c(Cl)c1)C(=O)O (stereo not given) 0.14%
O=C(O)CSc1nccn1-c1cccc(Cl)c1 -14.5%
CC(C)NC(=S)N1CCN(S(C)(=O)=O)CC1 -10.4%
Cc1[nH]c2ccccc2c1-c1ccc(Cl)nn1 2.48%
CCOc1ccc(NS(=O)(=O)c2ccc(C)c(C(N)=O)c2)cc1 -13.9%
CC1(C)CCCC2=C1CC1C(=O)N(c3ccccc3)C(=O)C1C2 (stereo not given) -11.5%
CC1CCCC(NC(=O)c2cccc(N3CCCC3=O)c2)C1C (stereo not given) -7.04%
Cc1coc2c(O)cc3c(c12)OC1(N2CCCCC2)C(=O)NCCCC31 (stereo not given) 9.33%
O=C(Nc1ccc(Cl)cc1)c1ccsn1 4.84%
CCCc1nc2c(C)cc(-c3nc4ccccc4n3C)cc2n1Cc1ccc(-c2ccccc2C(=O)O)cc1 -1.52%
Cc1cccc(N2CCN(C(=O)c3ccccc3NC(=O)C3CCCCC3C(=O)O)CC2)c1 (stereo not given) -7.71%
O=C(Nc1ccc(F)cc1)N1CCN(c2ccc(F)cc2)CC1 -44%
O=C(NNC(=S)Nc1ccc(Br)cc1Cl)c1ccco1 -12.4%
CCN(CC)S(=O)(=O)c1ccc(C)c(NC(=O)COc2ccc(Br)cc2Cl)c1 -3.44%
COc1cc(NC(=O)CN(C)S(=O)(=O)c2ccc3nc(C)sc3c2)cc(OC)c1 -2.8%
Cc1ccc(NC(=O)OCc2cncs2)cc1 6.88%
CCN(CCNC(=O)C1=C(C)C(=O)OC12CCC(C)CC2)c1ccccc1 (stereo not given) 7.01%
CN(C(=O)CSc1nnc(Nc2ccccc2)s1)C1CCS(=O)(=O)C1 (stereo not given) -10.1%
CCc1nnc(NS(=O)(=O)c2ccc(NC(=S)NC(=O)/C=C/c3cccs3)cc2)s1 9.53%
O=c1c2cc3c(=O)n(CC4CCCO4)c(=O)c3cc2c(=O)n1CC1CCCO1 (stereo not given) 1.15%
O=C(Nc1ccc(Cl)cc1)Nc1ccc(C(=O)N2CCOCC2)cc1 6.4%
COc1ccc2ccccc2c1CNc1nnnn1C 6.29%
CC(=O)Nc1nonc1-c1nc2ccccc2n1Cc1ccccn1 -6.67%
O=C(NCCOCc1ccc(Cl)cc1)c1ncn[nH]1 -4.23%
